According to PubChem BioAssay (NCATS):
Results filed as inconclusive are left out. Calls of active or inactive are those of the source. Unless noted, calls come from the whole dose curve; as a rule, active = well fitted curve in the direction sought with a large enough effect; inconclusive = small, poorly fitted or top-dose-only effect, or another doubt; inactive = no such curve, though single readings can be large; an effect the other way counts as inactive or inconclusive.

What was measured:
[1] = qHTS for differential inhibitors of proliferation of Plasmodium falciparum line W2 (AID 1883); conditions: Potency: Plasmodium falciparum W2 proliferation inhibition;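 note: potency is the fitted concentration of half-maximal effect; parasites grown with compound for 72 h before lysis and staining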
[2] = target: ATP-dependent DNA helicase Q1 (Homo sapiens) (UniProt P46063); test: qHTS Validation Assay for Inhibitors of RecQ-Like Dna Helicase 1 (RECQ1) (AID 2353); note: potency is the fitted concentration of half-maximal effect
In short: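 RECQ1T1 50 nM; forked duplex (20 bp + 30-nt ss tails) 200 nM, ATP 2 mM final; pH 8.0, 2 mM MgCl2, 2.5 ug/ml poly(dI-dC); 15 min compound preincubation; discontinuous kinetic read over 2 h at RT.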

[3] = target: RecQ-like DNA helicase BLM (Homo sapiens) (UniProt P54132); test: qHTS Validation Assay for Inhibitors of Bloom's syndrome helicase (BLM) (AID 2364); note: potency is the fitted concentration of half-maximal effect
In short: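 50 nM BLM preincubated 15 min at room temperature with compound in pH 8.0 Tris buffer containing 2.5 ug/ml poly(dI-dC); started with 200 nM TAMRA/BHQ-2 forked duplex and 2 mM ATP (final). Unwinding read as TAMRA fluorescence increase, two reads 2 h apart.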

[4] = Cytometric Cell-Based qHTS for Inhibitors of the mTORC1 Signaling Pathway in MEF (Tsc2-/-, p53-/-) Cells (AID 2660);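 note: Tsc2 and p53 null MEFs carrying empty vector with compound for 24 h; percent of cells above a phospho-rpS6 to PI ratio cutoff in each well; series mostly up to about 38 µM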
In short: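 Readout: Alexa-488 phospho-rpS6 (Ser235/236) intensity divided by PI intensity, thresholded against 7.5 nM rapamycin wells and reported as % positive cells. PI cell count served as the viability measure. Compound exposure was 24 hrs at 37 degree Celsius.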

[5] = High Content Imaging Cell-Based qHTS for Inhibitors of the mTORC1 Signaling Pathway in MEF (Tsc2-/-, p53-/-) Cells (AID 2666);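 note: percent of cells scored positive for phospho-rpS6 Ser235/236 immunostaining by imaging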
In short: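 MEF Tsc2-/- p53-/- (empty vector), DMEM/10% FBS; cpd 24 h 37 °C; PFA fix, Alexa-488 p-rpS6 S235/236 Ab, Hoechst; imaged; rapamycin-defined inhibition; % positive cells/well.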

[6] = High Content Imaging Cell-Based qHTS for Inhibitors of the mTORC1 Signaling Pathway in MEF Cells (AID 2667); note: potency is the fitted concentration of half-maximal effect
In short: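 Read-out is the share of phospho-rpS6-positive cells per well, from Hoechst-normalized Alexa-488 Ser235/236 staining imaged on IN Cell. Cells: WT Tsc2-expressing Tsc2-/-, p53-/- MEFs exposed to compound for 24 hrs.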

[7] = Cytometry Cell-Based qHTS for Inhibitors of the mTORC1 Signaling Pathway in MEF cells (AID 2668);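 note: Tsc2-/- p53-/- mouse embryonic fibroblasts stably re-expressing wild-type Tsc2; percent cells positive for phospho-rpS6 Ser235/236 relative to propidium iodide stain; series mostly up to about 38 µM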
In short: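 WT MEFs (Tsc2-/-, p53-/- stably re-expressing WT Tsc2) in DMEM + 10% FBS received compounds 24 hrs after plating, for 24 hrs at 37 degree Celsius. Fixed cells stained with Alexa-488 anti-phospho-rpS6 Ser235/236 and propidium iodide; laser-scanning cytometry read-out.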

[8] = Validation screen for small molecules that induce DNA re-replication in MCF 10A normal breast cells (AID 463097); note: nearly all actives have a fitted effect of over 60% in size
In short: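 Readout: Hoechst nuclear fluorescence intensity, 405 ex / 500-530 em, by scanning plate imager; re-replication scored as increase in nuclei with elevated DNA content. Cells exposed to compound 48 hr, 37 C, 5% CO2 beforehand.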

[9] = target: Ubiquitin carboxyl-terminal hydrolase 2 (Homo sapiens) (UniProt O75604); test: qHTS Validation Assay for Inhibitors of Ubiquitin-specific Protease USP2a Using CHOP2 as the Reporter (AID 463106); note: potency is the fitted concentration of half-maximal effect
In short: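 Fluorescence read-out at Ex 485nm/Em 531nm after 60min RT, following addition of 25nM Ub-CHOP2 plus 25nM reporter substrate to USP2 core (10nM) pretreated 30min with compound. Data normalized to NEM full inhibition; concentration-response curves fitted.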

[10] = target: DNA polymerase III PolC-type (Bacillus subtilis (strain 168)) (UniProt P13267); test: qHTS Validation Assay for the Inhibitors of DNA Replication in Gram-Positive Bacteria (AID 485295);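 note: PicoGreen fluorescence of double-stranded DNA made on primed circular M13 template; series mostly up to about 57 µM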
In short: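 Reconstituted B. subtilis holoenzyme (Pol III, beta clamp, SSB, primase) was preincubated with compound at room temperature, then given single-stranded circular M13Gori plus dNTPs and NTPs. EDTA-containing PicoGreen stopped the reaction, and dsDNA product was read by fluorescence.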

[11] = target: Tumor susceptibility gene 101 protein (Homo sapiens) (UniProt Q99816); test: qHTS Validation Assay for Iinhibitors of HIV-1 Budding by Blocking the Interaction of PTAP/TSG101 (AID 485342; calls by dose curve)
In short: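 Tsg101 binding domain (10 uM final) in pH 7.5 HEPES/NaCl/Tween 20/EDTA/TCEP buffer was mixed with pin-transferred compounds, then FITC-labeled PTAP peptide (50 nM final) was added; after 20 min at r.t., fluorescence polarization was read.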

[12] = qHTS Validation Assay to Find Inhibitors of Chronic Active B-Cell Receptor Signaling (AID 485345; active = well fitted curve in the direction sought with a large enough effect in the main read-out, with a control signal flat, not every such curve was filed as active)
In short: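 TMD8 ABC-DLBCL cells stably carrying doxycycline-inducible IkappaBalpha–green luciferase fusion plus unfused red luciferase; compounds 46 uM to 3 nM, 4 h at 37C with doxycycline. Corrected green/red luminescence ratio normalized to 10 uM MG-132 and basal cell wells; curves fitted.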

[13] = qHTS for differential inhibitors of proliferation of Plasmodium falciparum line Dd2 (AID 1882); conditions: Potency: Plasmodium falciparum Dd2 proliferation inhibition;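 note: series mostly up to about 29 µM; compound exposure of 72 h on infected erythrocytes; nearly all actives have a fitted effect of over 65% in size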
In short: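 RBC culture, 0.3% parasitemia / 2.5% Hct final; cpd added by pin tool in DMSO; 72 h, 37 C, 5% CO2; lysis buffer + SYBR Green I, o/n RT dark; FI 485/535; norm. to artemisinin 0.29 uM and DMSO.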

[14] = target: Ferritin light chain (Equus caballus) (UniProt P02791); test: qHTS Validation Assay for Identification of Novel General Anesthetics (AID 2323); note: series mostly up to about 77 µM
In short: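 Competitive displacement of profluorescent 1-aminoanthracene (1-AMA, 50% saturated solution in PBS) from 10 uM horse-spleen apoferritin. Compounds incubated 10 min at room temperature; fluorescence read at 380 nm excitation/535 nm emission, normalized to free 1-AMA and complex, fitted with four-parameter Hill equation.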

[15] = qHTS Assay for Modulators of Human Peripheral Myelin Protein 22 (PMP22) Expression/Activity (AID 1967; active = well fitted curve in the direction sought with a large enough effect in the signal ratio; the % refers to the signal ratio)
In short: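 MSC80 mouse Schwann cells stably carrying Pmp22 promoter–green click beetle luciferase plus EF-alpha–red luciferase control were dosed for 24h at 37 °C. Dual-colour luminescence was filter-overlap corrected; %Activity came from green/red ratio versus untreated cells.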

[16] = qHTS for differential inhibitors of proliferation of Plasmodium falciparum line HB3 (AID 1886); conditions: Potency: Plasmodium falciparum HB3 proliferation inhibition;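 note: parasites grown with compound for 72 h before SYBR Green readout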; note: potency is the fitted concentration of half-maximal effect

Measured: Potency

DNA polymerase III PolC-type (Bacillus subtilis (strain 168)), sequence (P13267 whole entry, looked up): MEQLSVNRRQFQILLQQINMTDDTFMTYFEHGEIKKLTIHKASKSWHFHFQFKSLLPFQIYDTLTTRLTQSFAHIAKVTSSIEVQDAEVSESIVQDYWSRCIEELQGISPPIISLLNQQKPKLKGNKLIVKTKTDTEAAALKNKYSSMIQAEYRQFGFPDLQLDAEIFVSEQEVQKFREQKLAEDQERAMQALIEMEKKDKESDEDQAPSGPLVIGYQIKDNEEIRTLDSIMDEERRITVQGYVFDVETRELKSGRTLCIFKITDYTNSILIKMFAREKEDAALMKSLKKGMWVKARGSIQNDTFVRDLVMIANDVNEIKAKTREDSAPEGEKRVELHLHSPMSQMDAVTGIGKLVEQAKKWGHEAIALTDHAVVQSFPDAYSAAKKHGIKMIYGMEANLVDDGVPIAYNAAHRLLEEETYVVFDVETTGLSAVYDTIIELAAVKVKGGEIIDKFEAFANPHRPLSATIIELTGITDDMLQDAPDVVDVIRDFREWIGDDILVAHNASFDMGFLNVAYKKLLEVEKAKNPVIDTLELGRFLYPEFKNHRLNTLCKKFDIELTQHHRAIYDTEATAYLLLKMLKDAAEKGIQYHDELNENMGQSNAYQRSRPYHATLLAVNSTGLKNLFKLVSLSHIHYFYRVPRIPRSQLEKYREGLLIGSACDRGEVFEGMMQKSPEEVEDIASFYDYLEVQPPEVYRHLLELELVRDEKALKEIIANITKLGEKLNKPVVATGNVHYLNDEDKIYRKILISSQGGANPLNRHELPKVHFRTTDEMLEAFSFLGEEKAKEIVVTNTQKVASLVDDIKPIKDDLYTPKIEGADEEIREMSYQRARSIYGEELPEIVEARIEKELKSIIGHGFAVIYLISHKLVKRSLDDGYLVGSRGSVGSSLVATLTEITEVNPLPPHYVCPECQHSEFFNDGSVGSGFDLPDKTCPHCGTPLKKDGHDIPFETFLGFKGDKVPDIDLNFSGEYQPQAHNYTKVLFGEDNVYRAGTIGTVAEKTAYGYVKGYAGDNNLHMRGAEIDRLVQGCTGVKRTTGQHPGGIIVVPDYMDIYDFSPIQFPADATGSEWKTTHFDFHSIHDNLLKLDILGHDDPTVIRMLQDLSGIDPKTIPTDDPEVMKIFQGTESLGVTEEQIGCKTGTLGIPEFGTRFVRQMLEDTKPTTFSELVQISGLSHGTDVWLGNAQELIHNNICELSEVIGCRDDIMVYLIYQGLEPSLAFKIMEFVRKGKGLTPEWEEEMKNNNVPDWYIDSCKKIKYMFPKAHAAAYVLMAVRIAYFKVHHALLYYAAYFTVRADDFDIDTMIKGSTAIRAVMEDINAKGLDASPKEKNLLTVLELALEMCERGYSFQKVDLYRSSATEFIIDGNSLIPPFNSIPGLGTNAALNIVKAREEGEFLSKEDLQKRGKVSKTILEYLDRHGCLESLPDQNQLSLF
RecQ-like DNA helicase BLM (Homo sapiens), sequence (P54132 whole entry, looked up): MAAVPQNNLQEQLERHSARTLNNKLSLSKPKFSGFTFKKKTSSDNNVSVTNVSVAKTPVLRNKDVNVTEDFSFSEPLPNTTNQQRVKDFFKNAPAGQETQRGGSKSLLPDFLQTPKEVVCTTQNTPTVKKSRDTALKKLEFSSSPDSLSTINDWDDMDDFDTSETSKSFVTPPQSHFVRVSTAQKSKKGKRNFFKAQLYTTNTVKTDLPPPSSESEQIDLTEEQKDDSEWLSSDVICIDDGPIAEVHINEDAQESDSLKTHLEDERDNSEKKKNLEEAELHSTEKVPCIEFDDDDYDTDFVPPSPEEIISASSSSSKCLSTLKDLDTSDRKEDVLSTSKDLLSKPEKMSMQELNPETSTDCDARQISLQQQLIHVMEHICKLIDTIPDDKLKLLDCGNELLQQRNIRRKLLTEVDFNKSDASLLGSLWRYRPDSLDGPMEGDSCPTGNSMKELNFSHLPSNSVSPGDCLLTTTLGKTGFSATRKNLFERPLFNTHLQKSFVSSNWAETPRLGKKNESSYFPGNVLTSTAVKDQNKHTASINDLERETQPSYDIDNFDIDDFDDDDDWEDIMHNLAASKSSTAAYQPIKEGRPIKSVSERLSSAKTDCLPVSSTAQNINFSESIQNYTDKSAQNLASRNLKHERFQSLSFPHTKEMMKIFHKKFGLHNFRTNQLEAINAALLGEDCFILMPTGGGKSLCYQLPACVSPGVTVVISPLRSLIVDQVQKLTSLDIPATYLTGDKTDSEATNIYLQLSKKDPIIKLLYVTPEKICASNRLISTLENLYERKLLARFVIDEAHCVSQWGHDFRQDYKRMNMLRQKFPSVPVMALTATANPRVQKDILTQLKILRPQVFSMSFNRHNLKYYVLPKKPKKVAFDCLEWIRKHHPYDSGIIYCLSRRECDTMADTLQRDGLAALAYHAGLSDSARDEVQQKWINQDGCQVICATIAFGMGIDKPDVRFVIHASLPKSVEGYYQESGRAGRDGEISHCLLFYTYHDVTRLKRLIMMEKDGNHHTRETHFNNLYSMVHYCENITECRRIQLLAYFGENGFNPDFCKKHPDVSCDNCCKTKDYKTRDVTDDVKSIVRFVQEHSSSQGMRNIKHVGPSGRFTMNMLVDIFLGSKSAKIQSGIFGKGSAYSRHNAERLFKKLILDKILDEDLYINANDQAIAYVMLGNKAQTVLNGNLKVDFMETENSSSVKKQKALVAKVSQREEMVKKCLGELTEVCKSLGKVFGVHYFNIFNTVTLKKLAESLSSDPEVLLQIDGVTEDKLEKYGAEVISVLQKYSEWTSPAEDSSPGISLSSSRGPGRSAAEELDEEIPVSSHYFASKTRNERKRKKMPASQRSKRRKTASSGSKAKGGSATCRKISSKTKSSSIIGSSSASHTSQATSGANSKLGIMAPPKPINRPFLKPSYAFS
ATP-dependent DNA helicase Q1 (Homo sapiens), sequence (P46063 whole entry, looked up): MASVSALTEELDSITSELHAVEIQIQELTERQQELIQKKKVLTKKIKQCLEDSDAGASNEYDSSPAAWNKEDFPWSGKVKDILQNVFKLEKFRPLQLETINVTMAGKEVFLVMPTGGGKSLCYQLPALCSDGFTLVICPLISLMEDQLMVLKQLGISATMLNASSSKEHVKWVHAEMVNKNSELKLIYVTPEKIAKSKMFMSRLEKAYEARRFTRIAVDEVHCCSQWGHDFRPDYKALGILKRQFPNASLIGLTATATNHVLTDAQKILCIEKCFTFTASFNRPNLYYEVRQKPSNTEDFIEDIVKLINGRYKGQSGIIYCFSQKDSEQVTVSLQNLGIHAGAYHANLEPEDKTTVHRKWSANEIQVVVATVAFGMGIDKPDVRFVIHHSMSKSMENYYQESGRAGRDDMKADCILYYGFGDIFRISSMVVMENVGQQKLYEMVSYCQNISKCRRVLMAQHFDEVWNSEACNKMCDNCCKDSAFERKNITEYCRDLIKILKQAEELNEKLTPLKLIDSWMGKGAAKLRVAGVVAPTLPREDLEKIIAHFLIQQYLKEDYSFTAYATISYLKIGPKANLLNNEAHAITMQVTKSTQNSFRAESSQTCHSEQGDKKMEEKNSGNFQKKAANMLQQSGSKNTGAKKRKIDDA
Ubiquitin carboxyl-terminal hydrolase 2 (Homo sapiens), sequence (O75604 whole entry, looked up): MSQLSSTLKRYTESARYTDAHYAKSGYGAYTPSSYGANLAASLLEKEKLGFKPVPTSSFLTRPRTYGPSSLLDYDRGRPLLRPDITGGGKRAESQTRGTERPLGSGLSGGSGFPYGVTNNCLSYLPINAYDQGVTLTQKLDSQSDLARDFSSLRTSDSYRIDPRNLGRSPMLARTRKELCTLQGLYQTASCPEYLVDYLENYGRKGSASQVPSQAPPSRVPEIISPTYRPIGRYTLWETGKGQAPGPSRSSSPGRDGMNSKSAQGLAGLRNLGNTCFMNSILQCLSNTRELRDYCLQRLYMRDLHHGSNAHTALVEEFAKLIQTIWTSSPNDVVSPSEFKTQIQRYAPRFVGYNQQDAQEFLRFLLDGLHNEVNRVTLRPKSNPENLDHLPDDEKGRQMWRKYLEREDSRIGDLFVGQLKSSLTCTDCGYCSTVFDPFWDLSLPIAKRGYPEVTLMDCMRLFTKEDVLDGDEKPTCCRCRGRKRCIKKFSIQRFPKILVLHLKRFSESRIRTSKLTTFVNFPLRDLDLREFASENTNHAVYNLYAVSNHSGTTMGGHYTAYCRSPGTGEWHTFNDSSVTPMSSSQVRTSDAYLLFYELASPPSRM
Ferritin light chain (Equus caballus), sequence (P02791 2-175 limits assumed): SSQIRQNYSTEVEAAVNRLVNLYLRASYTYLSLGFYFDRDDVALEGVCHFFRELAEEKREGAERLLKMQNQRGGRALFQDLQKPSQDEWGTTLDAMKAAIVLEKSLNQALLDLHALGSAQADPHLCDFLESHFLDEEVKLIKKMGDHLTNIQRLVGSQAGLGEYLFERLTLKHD
Tumor susceptibility gene 101 protein (Homo sapiens), sequence (Q99816 whole entry, looked up, the tested form may be a part): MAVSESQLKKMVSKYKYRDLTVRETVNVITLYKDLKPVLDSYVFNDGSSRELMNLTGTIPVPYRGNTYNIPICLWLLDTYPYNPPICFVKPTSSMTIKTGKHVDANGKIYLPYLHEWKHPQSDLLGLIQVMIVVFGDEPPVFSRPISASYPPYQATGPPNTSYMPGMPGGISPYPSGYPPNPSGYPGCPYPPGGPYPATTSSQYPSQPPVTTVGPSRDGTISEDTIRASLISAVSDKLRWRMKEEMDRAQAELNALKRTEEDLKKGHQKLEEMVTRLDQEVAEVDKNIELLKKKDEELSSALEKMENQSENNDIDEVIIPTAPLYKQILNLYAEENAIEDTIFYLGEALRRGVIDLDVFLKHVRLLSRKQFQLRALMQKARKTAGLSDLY

Cn1cc(C(=O)OCC2CCN(CCNS(C)(=O)=O)CC2)c2ccccc21
active: [1] 8.91 µM
not listed: [13] | [14] | [15] | [16]
inactive: all other assays above

CCCCCCCCCC[Si](C)(C)CCC(=O)NC(Cc1ccc(C)cc1)c1ccccc1 (stereo not given)
inactive: [2] | [4] | [5] | [6] | [8] | [9] | [10] | [11] | [12]

O=C1OC(=O)C2C3CCC(O3)C12 (stereo not given)
not listed: [1] | [8] | [12] | [14] | [15] | [16]
inactive: all other assays above

COc1cc(/C=C(\C#N)C(=O)c2ccc(O)c(O)c2)cc(I)c1O
active: [2] 4.47 µM | [3] 10 µM | [9] 14.7 µM
inactive: [13] | [4] | [5] | [6] | [7] | [11]

N[C@@H](Cc1c[nH]c2ccccc12)C(=O)O
not listed: [1] | [3] | [9] | [15] | [16]
inactive: all other assays above

c1ccc(C(NCc2cccnc2)(c2ccccc2)c2ccccc2)cc1
inactive: [4] | [5] | [6] | [7] | [9] | [10] | [11]

NOCC(=O)O
not listed: [1] | [9] | [14] | [16]
inactive: all other assays above

Cn1c(=O)c2c(nc(/C=C/c3cccc(Cl)c3)n2C)n(C)c1=O
active: [1] 11.2 µM | [16] 12.6 µM
not listed: [3] | [11] | [12] | [13] | [15]
inactive: all other assays above

Cc1ccccc1/C=C/C1=NCCN1
inactive: [2] | [3] | [4] | [5] | [6] | [7] | [10] | [11]
active: [1] 12.6 µM | [16] 12.6 µM

NCCNS(=O)(=O)c1cccc2c(Cl)cccc12
inactive: [2] | [3] | [4] | [5] | [8] | [9] | [10] | [11]
active: [1] 6.31 µM | [6] 16.5 µM

Cc1ccc2c(c1)C(N1CCN(C)CC1)=Nc1cccnc1N2
active: [1] 7.08 µM
not listed: [3] | [12] | [13]
inactive: all other assays above

N=C(N)SCCN
not listed: [1] | [11] | [12] | [14] | [16]
inactive: all other assays above
